Results taken from PubChem BioAssay AID1159580 (chemical genetic matrix, 2015).
Values joined by “and” are separate entries in the source; they are usually repeats but may differ in a detail not shown here. Identical values can stand only once. About 2,000 (36%) of roughly 5,500 compounds were called active. About 18% were inconclusive and are not listed. Cut-off read from the data, not from the text of the source: active = normalized growth mostly below about 0.91 (no sharp cut-off); inconclusive = no clear call, values can overlap the other calls; inactive = mostly above about 0.92. This is one part of the list.

Experiment: chemical genetic growth profiling, strain panel (AID 1159580);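 note: tested at 20 µM; growth read once vehicle control cultures reached saturation at 30 °C; 1 = growth at the plate median or of vehicle wells; lower values mean less growth of the strain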
Conditions: growth OD

Measured: normalized growth

NC(N)=NC(N)=Nc1ccccc1
inactive: S. cerevisiae deletion strains, locus YJR066W, strain TOR1, active compounds read low 0.931 | S. cerevisiae deletion strains, locus YKL009W, strain mrt4, active compounds read low 0.998 | S. cerevisiae deletion strains, locus YKL068W, active compounds read low 0.996 | S. cerevisiae deletion strains, locus YKL085W, strain MDH1 (second series), active compounds read low 1 | S. cerevisiae deletion strains, locus YKL085W, strain MDH1, active compounds read low 1 | S. cerevisiae deletion strains, locus YKL160W, strain elf1, active compounds read low 0.991 | S. cerevisiae deletion strains, locus YKL190W, strain CNB1, active compounds read low 1 | S. cerevisiae deletion strains, locus YKR001C, strain vps1, active compounds read low 0.994 | S. cerevisiae deletion strains, locus YKR026C, strain gcn3, active compounds read low 1 | S. cerevisiae deletion strains, locus YKR091W, strain srl3, active compounds read low 0.994 | S. cerevisiae deletion strains, locus YLL001W, strain dnm1, active compounds read low 0.982 | S. cerevisiae deletion strains, locus YLL026W, active compounds read low 1 | S. cerevisiae deletion strains, locus YLL041C, strain sdh2, active compounds read low 1 | S. cerevisiae deletion strains, locus YLR027C, strain aat2, active compounds read low 1 | S. cerevisiae deletion strains, locus YLR039C, strain RIC1, active compounds read low 1.05 | S. cerevisiae deletion strains, locus YLR058C, strain SHM2, active compounds read low 1.02 | S. cerevisiae deletion strains, locus YLR102C, strain apc9, active compounds read low 0.994 | S. cerevisiae deletion strains, locus YLR113W, strain HOG1, active compounds read low 0.988 | S. cerevisiae deletion strains, locus YLR221C, strain rsa3, active compounds read low 1 | S. cerevisiae deletion strains, locus YLR258W, strain gsy2, active compounds read low 0.988 | S. cerevisiae deletion strains, locus YLR262C, strain YPT6 (second series), active compounds read low 0.985 | S. cerevisiae deletion strains, locus YLR262C, strain YPT6, active compounds read low 1.05 | S. cerevisiae deletion strains, locus YLR268W, strain sec22, active compounds read low 0.997 | S. cerevisiae deletion strains, locus YLR320W, strain mms22, active compounds read low 0.993 | S. cerevisiae deletion strains, locus YLR330W, strain CHS5, active compounds read low 1.01 | S. cerevisiae deletion strains, locus YLR342W, strain FKS1 (second series), active compounds read low 1.02 | S. cerevisiae deletion strains, locus YLR342W, strain FKS1, active compounds read low 1 | S. cerevisiae deletion strains, locus YLR357W, strain rsc2, active compounds read low 0.998 | S. cerevisiae deletion strains, locus YLR370C, strain arc18, active compounds read low 1.01 | S. cerevisiae deletion strains, locus YLR371W, strain rom2, active compounds read low 0.986 | S. cerevisiae deletion strains, locus YLR384C, strain iki3, active compounds read low 0.999 | S. cerevisiae deletion strains, locus YLR418C, strain cdc73, active compounds read low 0.951 | S. cerevisiae deletion strains, locus YML016C, strain PPZ1, active compounds read low 1.02 | S. cerevisiae deletion strains, locus YML032C, strain rad52, active compounds read low 0.991 | S. cerevisiae deletion strains, locus YML120C, strain ndi1, active compounds read low 0.995 | S. cerevisiae deletion strains, locus YML124C, strain tub3, active compounds read low 0.991 | S. cerevisiae deletion strains, locus YMR058W, strain fet3, active compounds read low 1 | S. cerevisiae deletion strains, locus YMR078C, strain ctf18, active compounds read low 0.998 | S. cerevisiae deletion strains, locus YMR125W, strain sto1, active compounds read low 0.982 | S. cerevisiae deletion strains, locus YMR129W, active compounds read low 0.996 | S. cerevisiae deletion strains, locus YMR205C, strain PFK2, active compounds read low 1.01 | S. cerevisiae deletion strains, locus YMR223W, strain ubp8, active compounds read low 0.99 | S. cerevisiae deletion strains, locus YMR231W, strain pep5, active compounds read low 0.994 | S. cerevisiae deletion strains, locus YMR263W, strain SAP30, active compounds read low 0.993 | S. cerevisiae deletion strains, locus YMR307W, strain GAS1, active compounds read low 1.04 and 0.978 | S. cerevisiae deletion strains, locus YNL067W, strain RPL9B, active compounds read low 1.03 | S. cerevisiae deletion strains, locus YNL071W, strain lat1, active compounds read low 1.01 | S. cerevisiae deletion strains, locus YNL128W, strain TEP1, active compounds read low 1.01 and 1.02 | S. cerevisiae deletion strains, locus YNL175C, strain NOP13, active compounds read low 1.02 | S. cerevisiae deletion strains, locus YNL183C, strain NPR1, active compounds read low 0.923 | S. cerevisiae deletion strains, locus YNL197C, strain WHI3, active compounds read low 1.02 | S. cerevisiae deletion strains, locus YNL209W, strain ssb2, active compounds read low 1 | S. cerevisiae deletion strains, locus YNL224C, strain SQS1, active compounds read low 0.998 | S. cerevisiae deletion strains, locus YNL233W, strain BNI4, active compounds read low 1.02 | S. cerevisiae deletion strains, locus YNL248C, strain rpa49, active compounds read low 0.998 | S. cerevisiae deletion strains, locus YNL250W, strain rad50, active compounds read low 0.992 | S. cerevisiae deletion strains, locus YNL271C, strain bni1, active compounds read low 0.994 | S. cerevisiae deletion strains, locus YNL298W, strain CLA4, active compounds read low 0.993 | S. cerevisiae deletion strains, locus YNL307C, strain MCK1, active compounds read low 1 | S. cerevisiae deletion strains, locus YNL322C, strain KRE1 (second series), active compounds read low 1 | S. cerevisiae deletion strains, locus YNL322C, strain KRE1, active compounds read low 1 | S. cerevisiae deletion strains, locus YNR049C, strain mso1, active compounds read low 1.01 | S. cerevisiae deletion strains, locus YNR052C, strain pop2, active compounds read low 0.991 | S. cerevisiae deletion strains, locus YOL006C, strain TOP1, active compounds read low 1.03 | S. cerevisiae deletion strains, locus YOL012C, strain htz1 1.06 | S. cerevisiae deletion strains, locus YOL147C, strain pex11, active compounds read low 0.991 | S. cerevisiae deletion strains, locus YOR001W, strain rrp6, active compounds read low 0.989 | S. cerevisiae deletion strains, locus YOR061W, strain CKA2, active compounds read low 1.01 | S. cerevisiae deletion strains, locus YOR069W, strain VPS5, active compounds read low 1.01 | S. cerevisiae deletion strains, locus YOR070C, strain gyp1, active compounds read low 1 | S. cerevisiae deletion strains, locus YOR080W, strain dia2, active compounds read low 0.98 | S. cerevisiae deletion strains, locus YOR083W, strain WHI5 (second series), active compounds read low 1.02 | S. cerevisiae deletion strains, locus YOR083W, strain WHI5, active compounds read low 0.996 | S. cerevisiae deletion strains, locus YOR106W, strain vam3, active compounds read low 1 | S. cerevisiae deletion strains, locus YOR136W, strain idh2, active compounds read low 0.995 | S. cerevisiae deletion strains, locus YOR144C, strain elg1, active compounds read low 0.994 | S. cerevisiae deletion strains, locus YOR184W, strain ser1, active compounds read low 0.977 | S. cerevisiae deletion strains, locus YOR231W, strain MKK1, active compounds read low 1.01 | S. cerevisiae deletion strains, locus YOR265W, strain rbl2, active compounds read low 1.01 | S. cerevisiae deletion strains, locus YOR270C, strain vph1, active compounds read low 1.06 | S. cerevisiae deletion strains, locus YOR290C, strain snf2, active compounds read low 0.987 | S. cerevisiae deletion strains, locus YOR316C, strain cot1, active compounds read low 0.996 | S. cerevisiae deletion strains, locus YPL051W, strain arl3, active compounds read low 0.996 | S. cerevisiae deletion strains, locus YPL055C, strain LGE1, active compounds read low 0.993 | S. cerevisiae deletion strains, locus YPL078C, strain atp4, active compounds read low 1 | S. cerevisiae deletion strains, locus YPL106C, strain sse1, active compounds read low 0.955 | S. cerevisiae deletion strains, locus YPL240C, strain hsp82, active compounds read low 0.986 | S. cerevisiae deletion strains, locus YPL241C, strain CIN2, active compounds read low 1.01 | S. cerevisiae deletion strains, locus YPL256C, strain CLN2, active compounds read low 0.996 | S. cerevisiae deletion strains, locus YPR119W, strain clb2, active compounds read low 0.991 | S. cerevisiae deletion strains, locus YPR141C, strain kar3, active compounds read low 0.98 | S. cerevisiae deletion strains, locus YPR163C, strain tif3, active compounds read low 0.999 | S. cerevisiae deletion strains, locus YPR167C, strain met16, active compounds read low 0.996 | S. cerevisiae deletion strains, strain wtn01, active compounds read low 1 | S. cerevisiae strains, strain wild type, active compounds read low 1.01
